From publication PMC5540273 (PLoS ONE, 2017)

Assays:
Conditions in all cases: concentration: 1 μM, replicates: in singlicate; n = 1
CLK2 = tested on: CLK2
CLK3 = tested on: CLK3
CLK4 = tested on: CLK4
CSF1R-autoinhibited = tested on: CSF1R-autoinhibited
CSF1R = tested on: CSF1R
CSK = tested on: CSK
CSNK1A1L = tested on: CSNK1A1L
CSNK1A1 = tested on: CSNK1A1
CSNK1D = tested on: CSNK1D
CSNK1E = tested on: CSNK1E
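Note: KINOMEscan kinase panel screen.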

Structure (SMILES)	%Inh (CLK2)	%Inh (CLK3)	%Inh (CLK4)	%Inh (CSF1R-autoinhibited)	%Inh (CSF1R)	%Inh (CSK)	%Inh (CSNK1A1L)	%Inh (CSNK1A1)	%Inh (CSNK1D)	%Inh (CSNK1E)
Cc1occc1-c1ncc(OC[C@@H](N)Cc2c[nH]c3ccccc23)cc1-c1ccc2[nH]nc(C)c2c1.O=C(O)C(F)(F)F [GSK682037]	63%	25%	9%	0%	1%	0%	97.3%	97%	97.8%	99.9%
Cc1ccc(S(=O)(=O)Nc2ccc(Nc3nccc(Nc4cccc5[nH]ncc45)n3)cc2)cc1 [GSK581271]	0%	13%	87%	0%	22%	0%	5%	0%	46%	36%
CSc1cccc2c(-c3ccncn3)c(-c3ccc(F)cc3)nn12 [GW514786]	0%	11%	13%	21%	0%	0%	21%	61%	84%	69%
O=C(Nc1cccc(-c2nn3ccccc3c2-c2ccnc(Nc3cccc(F)c3)n2)c1)c1c(F)ccc(F)c1Cl [GSK357952]	0%	0%	11%	0%	93.3%	20%	7%	2%	0%	40%
Cc1ccc(C(=O)N2CC[C@@H](O)C2)cc1-n1c(C)cc(OCc2ccc(F)cc2F)c(Br)c1=O	0%	0%	0%	0%	75%	0%	0%	0%	0%	0%
COc1cc(Nc2nccc(N3CCC(NC(=O)Nc4cccc(C(C)=O)c4)C3)n2)cc(OC)c1OC (stereo not shown) [GSK1379753]	0%	11%	0%	0%	31%	0%	0%	0%	3%	18%
CNC(=O)c1ccccc1Nc1nc(Nc2ccc(N3CCOCC3)cc2)ncc1Cl.Cl [GSK1576028]	97.1%	90%	98.8%	89%	97.5%	85%	68%	30%	36%	13%
NCCCC(NC(=O)c1cc(Br)c(-c2ccnc3[nH]ccc23)s1)c1ccccc1.O=C(O)C(F)(F)F.O=C(O)C(F)(F)F (stereo not shown) [GSK1287544]	61%	33%	45%	0%	2%	0%	59%	90%	82%	84%
CCCCc1nn2ncccc2c1-c1ccnc(Nc2ccc(N3CCN(C)CC3)cc2)n1 [GW684941]	3%	0%	0%	73%	99.9%	7%	46%	93.1%	90.9%	99.4%
Cn1cc(-c2ccc3c(c2)CCN3C(=O)Cc2cccc(Cl)c2)c2c(N)ncnc21 [GSK2606590]	0%	13%	14%	5%	97.6%	6%	13%	20%	16%	63%
Cc1cccc(NC(=O)Nc2ccc(Oc3ncnc4ccn(C)c34)cc2)c1	0%	0%	8%	48%	99.9%	0%	0%	0%	0%	11%
Nc1ncnc2c1nc(-c1ccccc1)n2-c1ccccc1 [SKF-97293]	28%	25%	20%	22%	7%	22%	0%	0%	10%	23%
CCS(=O)(=O)c1ccc(OC)c(Nc2nccc(-c3c(-c4cccc(NC(=O)c5c(F)cccc5F)c4)nn4ncccc34)n2)c1 [GSK326180]	0%	9%	21%	0%	24%	17%	0%	0%	7%	35%
O=C(Nc1cccc(-c2nn3ncccc3c2-c2ccnc(Nc3ccccc3)n2)c1)c1c(F)cccc1F [GSK198271]	0%	25%	8%	17%	99.7%	97.5%	2%	0%	20%	85%
O=C(Nc1ccccc1F)NC1CCN(c2ccnc(Nc3ccc(F)cc3)n2)CC1 [GSK1379800]	0%	0%	0%	46%	5%	0%	27%	0%	54%	60%
Cn1cc(-c2[nH]c3cc(NC(=O)[C@H](N)C4CCCCC4)cc4c3c2C=NNC4=O)cn1	16%	13%	55%	49%	100%	71%	3%	24%	14%	11%
